Laboratory results taken from a collection of fitness landscapes (doi:10.1126/science.1257360).
Over roughly 140,000 sequences, “enrichment ratio after two sorts for PhoP signalling” has its median near 0; the highest 2% begin near 11. For the sample, the highest values were picked, then their nearest neighbours and some sequences at random.

B1: PhoQ; a variant is named by its letters at X, in order, P23837 (parent)
chain: MKKLLRLFFPLSLRVRFLLATAAVVLVLSLAYGMVALIGYSVSFDKTTFRLLRGESNLFYTLAKWENNKLHVELPENIDKQSPTMTLIYDENGQLLWAQRDVPWLMKMIQPDWLKSNGFHEIEADVNDTSLLLSGDHSIQQQLQEVREDDDDAEMTHSVAVNVYPATSRMPKLTIVVVDTIPVELKSSYMVWSWFIYVLSANLLLVIPLLWVAAWWSLRPIEALAKEVRELEEHNRELLNPATTRELTSLVRNLNRLLKSERERYDKYRTTLTDLTHSLKTPLXXLQXXLRSLRSEKMSVSDAEPVMLEQISRISQQIGYYLHRASMRGGTLLSRELHPVAPLLDNLTSALNKVYQRKGVNISLDISPEISFVGEQNDFVEVMGNVLDNACKYCLEFVEISARQTDEHLYIVVEDDGPGIPLSKREVIFDRGQRVDTLRPGQGVGLAVAREITEQYEGKIVAGESMLGGARMEVIFGRQHSAPKDE

Variants of: B1
Test: enrichment ratio after two sorts for PhoP signalling (ratio (wild type AVST 3.29)); higher = more functional
Details: with PhoP (E. coli)

Variant	enrichment ratio
DHKR	≤ 0.25
LPWC	≤ 0.25
DVVV	≤ 0.25
VKNA	≤ 0.25
RHPV	≤ 0.25
YEDC	≤ 0.25
QEAN	2.7
MEIN	11.2
MEAN	32.4
MDLT	≤ 0.25
MKAN	≤ 0.25
MDNT	≤ 0.25
NEIN	≤ 0.25
MDIN	≤ 0.25
TEAN	29.6
MFAN	≤ 0.25
MDAT	25.1
TEIN	5.99
IEYH	≤ 0.25
FRYS	≤ 0.25
FLVW	≤ 0.25
QNFD	≤ 0.25
SLAV	9.05
GGAV	23.8
KLKV	≤ 0.25

Variant	enrichment ratio
RGAV	≤ 0.25
TLKV	48.4
KLAV	≤ 0.25
GTAV	≤ 0.25
TLAV	11.9
TGAV	17.1
LLKV	≤ 0.25
NIAV	≤ 0.25
NGAV	≤ 0.25
FLFA	0.339
HVFA	≤ 0.25
EHCF	≤ 0.25
ADAV	5.88
FDAV	≤ 0.25
TDAV	11.6
ERLI	≤ 0.25
VDMS	≤ 0.25
SPSS	≤ 0.25
SESS	13.9
NVSS	≤ 0.25
PLSS	≤ 0.25
VLSS	0.29
TLSS	12
KYSS	≤ 0.25
SQSS	11.6

Variant	enrichment ratio
SDSS	0.569
SLSS	6.86
SRSS	≤ 0.25
TVSS	11.6
RKAE	≤ 0.25
AYPP	≤ 0.25
PNHN	≤ 0.25
VSWN	≤ 0.25
ESGC	≤ 0.25
QYRN	≤ 0.25
EVDI	≤ 0.25
PGYQ	≤ 0.25
KQSS	≤ 0.25
TTSS	15.9
YTSS	≤ 0.25
FSSS	≤ 0.25
KSSS	≤ 0.25
TSSS	14
HVKP	≤ 0.25
MNYD	≤ 0.25
VKMD	≤ 0.25
ISKH	≤ 0.25
KHQI	≤ 0.25
HSYE	≤ 0.25
AESS	16.3

Variant	enrichment ratio
AETH	0.824
AEVE	7.98
AEVI	17.5
AEVS	16.2
AEVY	6.64
AENK	≤ 0.25
AEKC	≤ 0.25
AESQ	4.68
AEVK	≤ 0.25
AETC	36.7
AEVA	≤ 0.25
QGNI	≤ 0.25
WYRH	≤ 0.25
EKKS	≤ 0.25
RHGF	≤ 0.25
REAM	≤ 0.25
PMYC	≤ 0.25
VLES	≤ 0.25
QQHF	≤ 0.25
GTWR	≤ 0.25
KCDP	≤ 0.25
VWMG	≤ 0.25
MEVL	11.6
AETD	≤ 0.25
AEVG	6.84

Variant	enrichment ratio
AETI	16.8
AETA	5.73
MAVL	2.43
QEVF	≤ 0.25
AEVF	14.3
AIVF	2.34
AEVC	14.6
NEVL	≤ 0.25
ERYW	≤ 0.25
TEFV	8.47
FYGK	≤ 0.25
FRYA	≤ 0.25
WKER	≤ 0.25
FREH	≤ 0.25
EDQF	≤ 0.25
PKWA	≤ 0.25
MNPT	≤ 0.25
WRCA	≤ 0.25
GWPN	≤ 0.25
AEHF	≤ 0.25
AETM	≤ 0.25
AEVM	46.8
AETS	20.8
AERM	≤ 0.25
AEDV	≤ 0.25

Variant	enrichment ratio
AETF	9.37
AEGM	≤ 0.25
AETV	22.9
AESK	≤ 0.25
AETE	8.78
AESF	14.8
RWWL	≤ 0.25
RSVA	≤ 0.25
ECQN	≤ 0.25
VEAF	≤ 0.25
AETW	11.3
AERL	≤ 0.25
AETQ	≤ 0.25
AEPC	≤ 0.25
AKQC	≤ 0.25
AEFW	≤ 0.25
AEVL	17.5
AEEL	≤ 0.25
AEQC	16
AEKS	≤ 0.25
AQQC	≤ 0.25
AESC	32.1
YVCN	≤ 0.25
DGHV	≤ 0.25
VIEF	≤ 0.25

Variant	enrichment ratio
WKPN	≤ 0.25
EKAV	≤ 0.25
STCA	7.48
SRPM	≤ 0.25
STCE	13.1
SPPM	≤ 0.25
YTCE	≤ 0.25
STCK	12.3
SRCK	≤ 0.25
STHE	≤ 0.25
STPM	15.9
STCS	10.8
YTCK	≤ 0.25
STCI	12.3
TPLS	≤ 0.25
QDRE	≤ 0.25
ICDP	≤ 0.25
QAMT	≤ 0.25
QYWL	≤ 0.25
FCIR	≤ 0.25
RNQK	≤ 0.25
LNAP	≤ 0.25
THWI	≤ 0.25
YKPH	≤ 0.25
VKLF	≤ 0.25

Variant	enrichment ratio
AGWK	≤ 0.25
GNCH	3.45
GMCH	16.1
VECH	24.1
NRMH	≤ 0.25
HECF	≤ 0.25
HRMH	≤ 0.25
VFCH	≤ 0.25
HECH	12.7
HECI	6.73
TEMH	134
GMMH	≤ 0.25
TCCH	7.95
GFPY	≤ 0.25
DYYD	≤ 0.25
EPTC	≤ 0.25
QQYH	≤ 0.25
QHTA	≤ 0.25
ETDE	≤ 0.25
HVCH	≤ 0.25
MECH	56.6
MFCH	≤ 0.25
HPCH	≤ 0.25
NECH	18
DMCH	≤ 0.25

Variant	enrichment ratio
TECH	27.7
QECH	≤ 0.25
YWCH	≤ 0.25
FIVW	≤ 0.25
MRRQ	≤ 0.25
KFHY	≤ 0.25
FGDH	≤ 0.25
EQSM	≤ 0.25
YMLV	0.756
NWGV	≤ 0.25
AFIT	≤ 0.25
IIPL	≤ 0.25
GIHW	≤ 0.25
GIMM	17.3
GNMM	0.333
GITM	10.3
GNGW	≤ 0.25
GIGM	36.1
GIAH	22.5
GITH	≤ 0.25
GNAH	≤ 0.25
GIGW	16
GIWM	≤ 0.25
GIYM	≤ 0.25
RCKT	≤ 0.25

Variant	enrichment ratio
KSCR	≤ 0.25
YPKK	≤ 0.25
TDMP	≤ 0.25
PKYN	≤ 0.25
IVYH	≤ 0.25
QMPA	≤ 0.25
LKRS	≤ 0.25
KQPM	≤ 0.25
RNQP	≤ 0.25
WSPR	≤ 0.25
NEWG	≤ 0.25
IPQP	≤ 0.25
MNPP	≤ 0.25
CSHW	≤ 0.25
PKLP	0.31
FDCK	≤ 0.25
KLPV	≤ 0.25
GITF	18.4
GISR	≤ 0.25
GILT	3.61
GNMT	≤ 0.25
GIMQ	11.4
GISA	13
GIGQ	≤ 0.25
GIMT	12.6

Variant	enrichment ratio
GIHF	≤ 0.25
GIGG	≤ 0.25
GNSA	2.7
GNTF	≤ 0.25
WKTM	≤ 0.25
RKLH	≤ 0.25
GFLH	≤ 0.25
TNCW	≤ 0.25
LAHQ	≤ 0.25
MIEG	≤ 0.25
RYNY	≤ 0.25
GILR	12.2
GTMC	≤ 0.25
GNAW	≤ 0.25
GNVV	5.22
GIAW	21.6
GITD	≤ 0.25
GIVV	11.3
GIMC	17.3
GYLR	≤ 0.25
WIVV	≤ 0.25
GNLR	≤ 0.25
GNMC	≤ 0.25
MDVY	≤ 0.25
LSLS	≤ 0.25

Variant	enrichment ratio
IAET	≤ 0.25
ECYK	≤ 0.25
KLTV	≤ 0.25
LQYA	≤ 0.25
LGNN	≤ 0.25
QGIH	≤ 0.25
EKVT	≤ 0.25
YIEP	≤ 0.25
HLIK	≤ 0.25
GNAG	0.269
GITI	5.68
GNSS	5.64
GISK	4.87
GITK	16
GNLG	5.07
GNTK	≤ 0.25
GIAG	15.6
GIMG	8.1
GITG	2.48
GISS	13.5
GILG	12.3
RNAN	≤ 0.25
KNTS	≤ 0.25
TMDQ	≤ 0.25
AWAD	≤ 0.25

Variant	enrichment ratio
RVNY	≤ 0.25
YHMP	≤ 0.25
AFVI	≤ 0.25
SYPA	≤ 0.25
GIWI	≤ 0.25
GNAS	4.84
GISF	8.06
GILA	11.3
GIAT	≤ 0.25
GIAS	14.2
GIYI	0.548
GILQ	17.5
GNLQ	5.83
GISM	18.4
GITA	7.39
GNSM	10.6
